In PubChem BioAssay (NCATS):
Results filed as inconclusive are left out. A call without a number means that no potency is given here. Unmarked numbers belong to inactive results. Active and inactive are the calls of the source. Calls follow the shape of the dose curve; as a rule, active = well fitted inhibition curve with a large enough effect; inconclusive = small, poorly fitted or top-dose-only effect; inactive = flat fitted curve, though single readings scatter. Where a SMILES comes first, the peptide text is derived from it. [ ]: non-standard residue; d: D form. ξ: configuration not given here. ξTyr(βOH) = NC(C(=O)O)C(O)c1ccc(O)cc1

Key:
[1] = system: CRL-7250; experiment: Cytotoxic Profiling of Annotated Libraries Using Quantitative High-Throughput Screening (AID 1296008); conditions: Five cell lines viability, CellTiter-Glo ATP luminescence, 48-72 h; max response: hits give low values; also: potency is read from the fitted curve at half-maximal effect
Summary of the method: (§1)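 Cells exposed to compounds for 48 or 72 hr at 37 degrees Celsius. Viability read as ATP-coupled luminescence with CellTiter-Glo after 10 min at room temperature.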

[2] = system: HEK293; experiment: as above; conditions: Five cell lines viability, CellTiter-Glo ATP luminescence, 48-72 h; max response: hits give low values
Summary of the method: as §1

[3] = system: HaCat; experiment: as above; conditions: Five cell lines viability, CellTiter-Glo ATP luminescence, 48-72 h; max response: hits give low values
Summary of the method: as §1

[4] = system: KB-3-1; experiment: as above; conditions: Five cell lines viability, CellTiter-Glo ATP luminescence, 48-72 h; max response: hits give low values
Summary of the method: as §1

[5] = system: NIH3T3; experiment: as above; conditions: Five cell lines viability, CellTiter-Glo ATP luminescence, 48-72 h; max response: hits give low values
Summary of the method: as §1

[6] = system: HACAT; experiment: qHTS assay to identify novel small-molecules to repurpose for Merkel cell carcinoma treatment (AID 1296009); conditions: MCC and control cell lines, CellTiter-Glo viability, 72 h; at 44.8 µM (top of the series) unless noted
Summary of the method: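 CellTiter-Glo luminescence after 72 hr compound exposure at 37 degree celsius gave cell viability. Libraries NPC and MIPE were run as 8- and 11-point dose responses; RLUs normalized to DMSO (negative) and no-cell (cytotoxicity) controls.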
Also: nearly all actives have a fitted effect of over 60% in size.

Row | Structure (SMILES) | outcome [1] | max response [2] [%] | outcome [3] | outcome [4] | max response [5] [%] | outcome [6] | max response [1] [%] | max response [4] [%] | outcome [5] | Potency [2]
1 | N#CC1C(=O)N=C(c2cc(Cl)ccc2O)C=C1c1cc(OCc2ccccc2)cc(OCc2ccccc2)c1 (configuration not stated) | inactive | 3.52 | inactive | inactive | 1.6 | inactive | – | – | – | –
2 | COc1cccc(Cn2ncc3c4sc(S(C)=O)cc4n(C)c3c2=O)c1 (configuration not stated) | – | -7.28 | inactive | inactive | 2.83 | inactive | 2.15 | – | – | –
3 | OC[C@@]1(O)CO[C@@H](OC[C@H]2O[C@@H](Oc3ccccc3)[C@H](O)[C@@H](O)[C@@H]2O)[C@@H]1O | inactive | -6.8 | inactive | – | – | inactive | – | 0.107 | inactive | –
4 | COc1cc(/C=C/C(=O)O[C@H]2[C@@H]3C=CO[C@@H](O[C@@H]4O[C@H](CO)[C@@H](O)[C@H](O)[C@H]4O)[C@@H]3[C@@]3(CO)O[C@@H]23)ccc1O | inactive | 1.49 | inactive | inactive | – | inactive [at 17.4 µM] | – | – | inactive | –
5 | COc1ccc(CCc2nc3cc(-c4c(C)noc4C)ccc3n2C[C@H](C)N2CCOCC2)cc1Cl | – | – | inactive | – | – | inactive | -8.27 | -12.6 | inactive | 18.4 µM (active)
6 | O=C1C(Cl)=C(N2CCOCC2)C(=O)N1c1ccc(Cl)c(Cl)c1 | inactive | -3.24 | inactive | inactive | – | inactive [at 17.4 µM] | – | – | inactive | –
7 | Cc1ccc(-c2c(-c3nn(C)c4ncnc(N5CCC(N6CCCCC6)C5)c34)cnn2C)cc1 (configuration not stated) | inactive | -1.32 | inactive | inactive | 4.76 | inactive | – | – | – | –
8 | CC(C)C1C(OC(=O)/C=C/c2ccccc2)CC2(C)OC2CCC2(C)OC2C1O (configuration not stated) | inactive | -5.07 | inactive | – | -5.79 | inactive | – | 9.34 | – | –
9 | COC(=O)C(CC1(O)c2ccccc2N2C(=O)C(CC(C)C)NC21)n1cnc2ccccc2c1=O (configuration not stated) | inactive | -5.33 | inactive | inactive | – | inactive [at 17.4 µM] | – | – | inactive | –
10 | OCC1=C[C@@H](O)[C@@H]2C=CO[C@@H](O[C@@H]3O[C@H](CO)[C@@H](O)[C@H](O)[C@H]3O)[C@H]12 | – | 0.828 | inactive | inactive | 4.6 | inactive | -1.82 | – | – | –
11 | COc1cc(C2CC(=O)Nc3c2cc(Br)c2ccccc32)cc(OC)c1OC (configuration not stated) | inactive | 1.49 | inactive | inactive | – | inactive | – | – | inactive | –
12 | CC1(C)Oc2ncnc(N)c2N=C1c1ccc(C2CCC(CC(=O)O)CC2)cc1 (configuration not stated) | – | 0.549 | inactive | inactive | 0.325 | inactive | 3.48 | – | – | –
13 | COc1c(O)cc2c(c1O)C(=O)O[C@H](C)[C@H]2O | inactive | -6.03 | inactive | – | – | inactive | – | 4.43 | inactive | –
14 | OC[C@H]1O[C@@H](Oc2cc(O)cc(-c3cc4ccc(O[C@@H]5O[C@H](CO)[C@@H](O)[C@H](O)[C@H]5O)cc4o3)c2)[C@H](O)[C@@H](O)[C@@H]1O | – | -2.42 | inactive | – | -3.34 | inactive [at 17.4 µM] | -9.86 | 0.0792 | – | –
15 | Cc1oc(S(=O)(=O)N2CCCCC2)cc1NC(=O)Nc1ccccc1 | inactive | -1.71 | inactive | inactive | -1.71 | inactive | – | – | – | –
16 | COc1cc(O)cc2c1C(=O)OC(C)C2 (configuration not stated) | – | 4.69 | inactive | – | -0.229 | inactive | 4.54 | 3.07 | – | –
17 | CC(C)N(CCCNC(=O)Nc1ccc(C(C)(C)C)cc1)C[C@H]1O[C@@H](n2ccc3c(N)ncnc32)[C@H](O)[C@@H]1O | – | -23.8 | inactive | – | -13.2 | inactive | 1.45 | -3.09 | – | –
18 | CCC(C)C(=O)O[C@H]1C[C@](C)(O)[C@]23OC(C)(C)[C@H](C[C@H](OC(=O)c4ccccc4)[C@]2(COC(C)=O)[C@H]1OC(=O)C(C)CC)[C@H]3OC(C)=O (some centres not stated) | – | -12.8 | inactive | inactive | 4.39 | inactive [at 17.4 µM] | -7.32 | – | – | –
19 | CC1CCC2C(C)(C)C(O)C(O)CC2(C)C12Cc1c(O)cc(CO)c(C=O)c1O2 (configuration not stated) | – | -2.44 | inactive | – | 0.788 | inactive [at 17.4 µM] | 1.89 | 2.63 | – | –

Row | Structure (SMILES) | outcome [1] | max response [2] [%] | outcome [3] | outcome [4] | max response [5] [%] | outcome [6] | max response [1] [%] | max response [4] [%] | outcome [5] | Potency [2]
20 | C=C(C)C1CCC2(C(=O)OC3OC(COC4OC(CO)C(O)C(O)C4O)C(OC4OC(C)C(O)C(O)C4O)C(O)C3O)CCC3(C(=O)O)C(CCC4C5(C)CCC(=O)C(C)(C)C5CCC43C)C12 (configuration not stated) | – | -21.3 | inactive | – | – | inactive [at 9.27 µM] | -1.47 | 1.44 | inactive | –
21 | CC(C)C1NC(=O)CNC(=O)C2CCCN2C(=O)C(Cc2c[nH]c3ccccc23)NC(=O)CNC(=O)C(C(O)c2ccc(O)cc2)NC(=O)CNC1=O (configuration not stated) (cyclo(G[ξTyr(βOH)]GWPGV); configuration not given here) | – | 1.2 | inactive | – | – | inactive [at 17.4 µM] | -8.12 | 2.88 | inactive | –
22 | C/C=C1/C[N+](C)([O-])C2Cc3c([nH]c4ccccc34)C(=O)CC1C2C(=O)OC (configuration not stated) | – | -0.509 | inactive | – | -1.66 | inactive | -5.18 | 8.09 | – | –
23 | CC1CC(O)/C=C/C(O)/C=C\C(=O)O1 (configuration not stated) | – | -11.1 | inactive | inactive | – | inactive [at 92 µM] | 0.731 | – | inactive | –
24 | CCc1nnc(NS(=O)(=O)c2ccc(NC(=S)NC(=O)/C=C/c3ccc(F)cc3)cc2)s1 | inactive | -0.631 | inactive | inactive | – | inactive | – | – | inactive | –
25 | CC1OC(OC2C(OC(=O)[C@]34CCC(C)(C)C[C@H]3C3=CCC5[C@@]6(C)CC[C@H](OC7OC(C(=O)O)C(O)C(O)C7O)C(C)(C)C6CC[C@@]5(C)[C@]3(C)CC4O)OC(CO)C2O)C(O)C(O)C1OC1OCC(O)C(O)C1O (some centres not stated) | – | -8.42 | inactive | – | -0.0675 | inactive [at 9.27 µM] | 0.472 | 8.03 | – | –
26 | CC(=O)OC[C@@]12C(=O)C[C@@H](C)[C@]3(C[C@@H](c4ccoc4)OC3=O)[C@H]1CC[C@H](OC(C)=O)[C@]21CO1 | – | -0.582 | inactive | inactive | -0.126 | inactive [at 17.4 µM] | -3.74 | – | – | –
27 | C=C1CC23CC(=O)C4C(CO)(CO)CCCC4(C)C2CCC1C3 (configuration not stated) | inactive | 2.8 | inactive | inactive | -8.41 | inactive | – | – | – | –
28 | Cc1noc2c1-c1ccccc1C(c1ccc(Cl)cc1)=N[C@H]2CC(N)=O | – | -4.39 | inactive | inactive | -0.413 | inactive | 1.75 | – | – | –
29 | CC(C)C1CCC(C(=O)N[C@@H](Cc2ccccc2)C(=O)O)CC1 (some centres not stated) | inactive | 3.42 | inactive | inactive | – | inactive | – | – | inactive | –
30 | COc1cccc(C)c1C(=O)O[C@@H]1C[C@H](O[C@H]2[C@H](O)C[C@H](O[C@@H]3CCC[C@H]4[C@H]3C=C[C@@H]3CCCC/C=C/[C@H]5C=C(C(=O)O)[C@@H](C)C[C@@]56OC(=O)C(=C6O)OC(=O)[C@@]34C)O[C@@H]2C)O[C@H](C)[C@H]1O | – | -11.9 | inactive | – | – | inactive [at 9.27 µM] | -2.06 | 6.21 | inactive | –
31 | OC[C@H]1O[C@@H](OCc2ccccc2)[C@H](O[C@@H]2OC[C@@H](O)[C@H](O)[C@H]2O)[C@@H](O)[C@@H]1O | inactive | 0.407 | inactive | inactive | – | inactive [at 17.4 µM] | – | – | inactive | –
32 | Cc1c(NC(=O)N2CCOCC2)ccc2c1c1ccccc1n2C(C)C | inactive | -7.57 | inactive | – | -1.53 | inactive | – | 3.33 | – | –
33 | CC12CC(O)C(O)C=C1c1cc(O)cc(O)c1C(=O)O2 (configuration not stated) | – | -7.31 | inactive | inactive | – | inactive | -7.12 | – | inactive | –
34 | CC(C)C1NC(=O)C(CC2(O)c3ccccc3N3C(=O)C(Cc4ccccc4)NC32)NC1=O (configuration not stated) | inactive | -4.45 | inactive | inactive | – | inactive [at 17.4 µM] | – | – | inactive | –
35 | C=C(C)[C@@H]1CC[C@]2(C(=O)O)CC[C@]3(C)C(CCC4[C@]5(C)C(CC[C@]43C)C(C)(C)[C@@H](O)[C@@H]5C(=O)O)C12 (some centres not stated) | inactive | -0.322 | inactive | inactive | – | inactive [at 17.4 µM] | – | – | inactive | –
36 | C=C1CC2C3(C)C(O)CC(=O)C(C)(C)C3C(O)C(OC(C)=O)C2(C)C2C(=O)OC(C)(C(=O)OC)C(=O)C12C (configuration not stated) | inactive | -2.76 | inactive | inactive | -16.8 | inactive [at 17.4 µM] | – | – | – | –
37 | COC(=O)c1ccccc1O[C@@H]1O[C@H](CO[C@@H]2OC[C@@H](O)[C@H](O)[C@H]2O)[C@@H](O)[C@H](O)[C@H]1O | – | 4.14 | inactive | – | – | inactive [at 17.4 µM] | 0.973 | -2.26 | inactive | –
